These results are taken from PubChem BioAssay AID493014 (National Center for Advancing Translational Sciences (NCATS), 2011).

The structures appear in SMILES notation. Screen size: about 340,000 compounds; about 170 (0.05%) were called active. Roughly 26% stayed inconclusive and do not appear here. Calls follow the shape of the dose curve; as a rule, active = well fitted inhibition curve with a large enough effect in the signal ratio, with a control signal flat (not every such curve was filed as active); inconclusive = small, poorly fitted or top-dose-only effect, or effect the other way, or a change in a side signal; inactive = flat fitted curve, though single readings scatter; the % refers to the signal ratio. The sample as a whole holds a higher share of actives than the screen did.
Potency is read from the fitted curve at half-maximal effect.

The assay can be described thus: qHTS Assay to Find Inhibitors of Chronic Active B-Cell Receptor Signaling.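 As to activity change, negative = inhibition: plate controls were basal doxycycline-induced cells for no effect and cells given 10 µM MG132 for full effect.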 As to conditions: ABC-DLBCL IkBa-CBG/CBR reporter, luminescence ratio, 4 h; series mostly up to 46.1 µM; activity change, negative = inhibition: at the top concentration. An excerpt: NIH Molecular Libraries Probe Production Network [MLPCN] NIH Chemical Genomics Center [NCGC] MLPCN Grant: 1 R03 DA031086-01A1 PI Name: Dr. R. Eric Davis NCGC Assay Overview: Diffuse large B-cell lymphoma (DLBCL) is the most common category of non-Hodgkin lymphoma, with ~20,000 new cases per year in the United States. DLBCL should be regarded as a collection of different neoplasms. Microarray gene expression analysis has defined two principal types of DLBCL, named for their similarity to normal B cell stages or activation states: a germinal center B-cell (GCB) type, and an activated B-cell (ABC) type. In ABC-DLBCL, a constitutive high-level activity of the NF-kappaB family of transcription factors has been observed (1) and NF-kappaB target genes are more highly expressed in ABC primary tumors than in GCB tumors. Functional studies have shown a constitutive high-level activity of the IkappaB (inhibitor of kappa-B) kinase (IKK) complex. […] Further analysis of DLBCL primary tumors for NF-kappaB target gene expression imply that although CARD11 is required for constitutive IKK activity in all ABC-DLBCL lines, mutations in CARD11 may be the root cause of IKK activation only in lines or tumors with such mutations. In other words, CARD11 mutations may explain NF-kappaB activation in only 10% of ABC-DLBCL cases. […] This process has been termed 'chronic active BCR signaling' (CABS). The goal of this screen is to find small-molecule inhibitors of the CABS pathway found in ABC-DLBCL lines using a cell-based assay that measures IkappaBalpa stability, which has already been extensively validated in the OCI-Ly3 line (PubChem AID:445; REF: 4). […] The assay uses green (CBG68) and red (CBR) emitting beetle luciferases [Chroma-GloTM developed by Promega Corp.] where the green luciferase is fused to IkappaBalpha and the red luciferase is present in its native state. Both luciferase genes are stably present in the TMD8 human ABC DLBCL cell line, but their expression is under the control of tetracycline-inducible promoters. Following the addition of doxycycline to induce expression of the luciferases, the green luminescence in control cultures rises only slowly because the CBG fusion partner IkappaBalpha is targeted by IKK activity for rapid degradation. In contrast, green luminescence rises rapidly in the presence of proteasome inhibitors or IKK inhibitors. The rise in red luminescence of CBR is not affected by proteasome or IKK inhibitors, and serves as normalization for cell number and nonspecific effects. Compounds were screened as a concentration-titration series that ranged from 46 uM to 3 nM.
NCGC Assay Protocol Summary: Cells were seeded in 1536-well plates at 5000 cells/4uL in IMDM medium containing 0.5% FBS, w/o phenol red, 1% penicillin/streptomycin. Then, 23 nL of compounds or DMSO were delivered to each well using a pin tool. One uL 20ng/ml doxycycline was then dispensed into white solid 1536-well plates and the plates were incubated at 37C/5% C02 in a cell incubator for 4 hrs. Then 4 uL luminescent substrate mix (in-house prepared: 150 mM Tris-Cl, pH 7.6, 3 mM MgCl2, 1% Triton X-100, 5 mM DTT, 0.2 mM CoA, 0.15 mM ATP, 5 mM D-luciferin, final concentrations) was added to each well. The plate was incubated at r.t. for 10-15 min. The plates were measured on a ViewLux plate reader for green luminescence (540/20 nm filter) and red luminescence (618/8 nm filter). The green and red luminescent signals were corrected for red and green luminescence filter overlap using previously determined filter calibration constants (determined using the procedure outlined in the Promega Technical Manual; REF 4). The %Activity was determined from the ratio of corrected green/red luminescent values. MG132 were used as control. […] Red luminescent %Activity was normalized to the difference between red luminesence in basal cells (0%Activity) and zero luminescence (-100% Activity). […]
(In general: Quantitative high-throughput screening tests each substance at several concentrations.)
As to `COc1ccc2sc(-c3ccccc3OC)c(-c3ccc(OCCN4CCCC4)cc3)c2c1`, the “activity change, negative = inhibition” value was -1.61% (inactive).
For the compound `COc1cc(C(c2c(NC(=O)c3ccco3)sc(C)c2C)N2CCOCC2)cc(OC)c1OC` (stereo unspecified), the “activity change, negative = inhibition” value was 2.54% (inactive).
For `COc1ccc(CCN(C)C(=O)C23CC4CC(CC(Cl)(C4)C2)C3)cc1OC`, the “activity change, negative = inhibition” value is 0.382% (inactive).
Turning to `Cc1ccc2c(CN3CCN(S(=O)(=O)c4ccccc4C(F)(F)F)CC3)cc(=O)oc2c1`, the “activity change, negative = inhibition” value is -0.0569% (inactive).
On to `COc1cccc(CNC(=O)COc2cc(O)c3c(c2)OC(C)(C)CC3=O)c1`, for which the “activity change, negative = inhibition” value is -1.68% (inactive).
The same measure, in the same setting: in the case of `CC(C)(C)OC(=O)Nc1ccc([C@@H](NC(=O)OC(C)(C)C)C(=O)OC(C)(C)C)cc1` it was -1.99% (inactive); in that of `CN(C(=O)c1cccc(NC(=O)C2CCN(C(=O)OC(C)(C)C)CC2)c1)C1CCC1`, -17.4% (inactive); in that of `Cc1cccc(Nc2nnc(SCC(=O)c3c(N)n(C4CC4)c(=O)[nH]c3=O)s2)c1C`, 0.765% (inactive).
In the case of `O=C(Cc1ccc(S(=O)(=O)N2CCOCC2)s1)N1CCN(c2ccc(C(F)(F)F)cc2[N+](=O)[O-])CC1`, the “activity change, negative = inhibition” value is 9.72% (inactive).
As for `CCN(CC)c1ccc(S(=O)(=O)N2CCCCC2)cc1NC(=O)C1=COCCO1`, the “activity change, negative = inhibition” value was 19.3% (inactive).
As to `COc1cc(C#Cc2ccc3cc(CCCO)oc(=O)c3c2)cc(OC)c1`, the Potency was 14.6 µM (active).
As for `Cc1ccc2nc(NC(=O)CSc3nc(=O)n(CCCN(C)C)c4c3CCC4)sc2c1`, the “activity change, negative = inhibition” value is -4.3% (inactive).
Take `CC1CCc2sc(C(=O)NCC(c3ccco3)N3CCCCC3)cc2C1` (stereo unspecified): the “activity change, negative = inhibition” value is 9.66% (inactive).
Turning to `CSc1ccccc1NC(=O)c1cnc2sc(C)cn2c1=O`, the “activity change, negative = inhibition” value was 5.7% (inactive).
As to `COc1ccc(OCCCC(=O)Nc2cccc(S(=O)(=O)N3CCCCCC3)c2)cc1`, the “activity change, negative = inhibition” value was -11.7% (inactive).
Turning to `COc1ccc(S(=O)(=O)N2CCOCC2)cc1NC(=O)c1ccc(OCC(C)C)c(OC)c1`, the “activity change, negative = inhibition” value is -2.65% (inactive).
Turning to `O=C1NC(Cc2ccc(O)cc2)c2nc3ccc(Cl)cc3c(=O)n2-c2ccccc21` (stereo unspecified), the “activity change, negative = inhibition” value is -3.14% (inactive).
As to `C/C(=N\NC(=S)NC(C)C)c1ccc(C(C)(C)C)cc1`, the “activity change, negative = inhibition” value was -7.38% (inactive).
Still for that read-out and setting: in the case of `Cc1ccc(S(=O)(=O)N2CCN(C(=O)Cn3c(=O)cnc4ccccc43)CC2)c(C)c1` it was -0.195% (inactive); in that of `CC(C(=O)Nc1ccc(S(=O)(=O)N2CCCC2)cc1)N(C)Cc1ccc(F)cc1` (stereo unspecified), -1.3% (inactive).
Take `CCOC(=O)N1CCN(C(=O)c2ccccc2N(Cc2ccccc2)S(=O)(=O)c2ccc(OC)cc2)CC1`: the Potency is 15.8 µM (active).
Take `Cc1ccc(S(=O)(=O)N(C)C)cc1NC(=O)CN1c2cccc3cccc(c23)S1(=O)=O`: the “activity change, negative = inhibition” value is -4.26% (inactive).
With `Brc1ccc(CN2CC[C@H]3C=CCc4cccc(c43)C2)cc1`, the “activity change, negative = inhibition” value was 1.81% (inactive).
On to `Cc1ccc(-n2ncc(C(=O)NC3CC3)c2C2CCN(C(=O)OC(C)(C)C)CC2)c(C)c1`, for which the “activity change, negative = inhibition” value was 5.88% (inactive).
Consider `COCCCNC(=O)CC1C[C@H](C(=O)N2CCCCC2)[C@@]2(CCc3ccccc3)c3[nH]c4ccccc4c3CCN2C1=O` (stereo partly specified), for which the “activity change, negative = inhibition” value was -1.58% (inactive).
Regarding `COc1ccc(CN2C(CC(=O)Nc3cccnc3)c3ccc(C(F)(F)F)cc3S2(=O)=O)cc1` (stereo unspecified), the “activity change, negative = inhibition” value was -7.67% (inactive).
In the case of `COc1ccc(-c2sc3ccccc3c2-c2ccc(OCCN3CCOCC3)cc2)cc1`, the “activity change, negative = inhibition” value was 3.76% (inactive).
As for `CCCOc1ccccc1C1CC(=O)Nc2cc3c(cc21)OCO3` (stereo unspecified), the Potency is 23.1 µM (active).
`Cc1onc(-c2c(F)cccc2Cl)c1C(=O)OCC(=O)N1C(C)CCCC1C` (stereo unspecified): the “activity change, negative = inhibition” value was 3.11% (inactive).
Take `O=C1Nc2ccccc2/C1=C/c1ccnc2ccccc12`: the “activity change, negative = inhibition” value is -9.05% (inactive).
In the case of `COc1ccc(CNC(=O)/C(C#N)=C/c2cccc(OC)c2OC)cc1`, the Potency is 11.2 µM (active).
Turning to `CN(CC(=O)NC1CCN(Cc2ccccc2)CC1)S(=O)(=O)c1ccc(Cl)s1`, the “activity change, negative = inhibition” value was 3.04% (inactive).
Turning to `Cc1ccc(C(=O)CN2C(=O)NC3(CCc4ccccc43)C2=O)c(C)c1` (stereo unspecified), the “activity change, negative = inhibition” value is 3.73% (inactive).
With `COc1ccc(C)cc1NC(=O)CN1c2cccc3cccc(c23)S1(=O)=O`, the “activity change, negative = inhibition” value is -10.2% (inactive).
In the case of `O=C(c1ccc(N2CCOCC2)c([N+](=O)[O-])c1)N1CCN(c2ccccc2F)CC1`, the “activity change, negative = inhibition” value is 5.19% (inactive).
For the compound `Cc1ccc(NC(=O)CN(C)C(=O)c2cccc(S(=O)(=O)N3CCCC3)c2)cc1`, the “activity change, negative = inhibition” value was 4.91% (inactive).
In the case of `Cc1ccc(NC(=O)c2cccc(S(=O)(=O)N3CCCc4ccccc43)c2)nc1`, the “activity change, negative = inhibition” value is 12.1% (inactive).
Turning to `O=C(O)CCCn1c(=O)c2cccn2c2ccc(F)cc21`, the “activity change, negative = inhibition” value is 0.777% (inactive).
For `Cc1cccc(C)c1Nc1nnc(SCC(=O)NCCCN2CCCC2=O)s1`, the “activity change, negative = inhibition” value is 0.388% (inactive).
In the case of `CC(C)(C)OC(=O)C[C@@H]1C/C=C\C[C@@H](CC(=O)N(CCO)Cc2ccccc2)C(=O)N[C@H](Cc2ccccc2)COC1=O`, the “activity change, negative = inhibition” value is 0.431% (inactive).
For `Cc1c(O)c(C)c2c(c1O)C(=O)C[C@@H](c1ccccc1)O2`, the “activity change, negative = inhibition” value was 12.1% (inactive).
The same measure, in the same setting: in the case of `CC(NC(=S)Nc1ccc(OC(F)F)cc1)c1ccc(F)cc1` (stereo unspecified) it was -0.112% (inactive); in that of `Cn1c2cc(B(O)O)sc2c2cnn(Cc3ccccc3F)c(=O)c21`, 25.8% (inactive); in that of `CC(C)(C)OC(=O)C[C@@H]1C/C=C\C[C@@H](CC(=O)N[C@H](CO)Cc2ccccc2)C(=O)NC[C@@H](c2ccccc2)OC1=O`, 1.85% (inactive).
With `O=C1OC[C@@H]2CCCN2C(=O)[C@H](CC(=O)N(CCO)Cc2ccccc2)C/C=C\CC[C@@H]1Cc1ccc(F)cc1`, the “activity change, negative = inhibition” value is 0.374% (inactive).
The same measure, in the same setting: in the case of `CC(=O)c1ccc(OCCCC(=O)Nc2ccc(C)c(S(=O)(=O)N3CCOCC3)c2)cc1` it was -3.66% (inactive); in that of `C[C@H](OC(=O)n1ccnc1)[C@@H]1O[C@@]2(C)CCC[C@@H]1O2`, 4.3% (inactive); in that of `O=C(NCCc1ccco1)c1ccc(OCc2cn3ccccc3n2)cc1`, 2.67% (inactive).
Take `COc1ccccc1-c1oc2ccccc2c1C#CCCCCO`: the “activity change, negative = inhibition” value was -1.28% (inactive).
Same read-out and setting: in the case of `CCCCNc1c(-c2ccc(OC)c(Sc3ccc(OC)cc3)c2)nc2ccc(Cl)cn12` it was 3.06% (inactive); in that of `CN(CC(=O)Nc1ccc(OC(F)F)cc1)S(=O)(=O)/C=C/c1ccccc1`, 1.8% (inactive); in that of `COc1ccc(N2CCN(C(CNS(=O)(=O)c3ccc(C)cc3)c3ccccc3)CC2)cc1` (stereo unspecified), 4.46% (inactive).
Take `Cc1ccccc1-c1cc(C(=O)NCc2cccs2)n(CC2CC(c3cccnc3)=NO2)n1` (stereo unspecified): the “activity change, negative = inhibition” value is -0.377% (inactive).
Still for that read-out and setting: in the case of `O=C(OCC(=O)N1CCCCCC1)c1ccc(Cl)nc1` it was 3.23% (inactive); in that of `CCC1=Nc2cc(C(=O)NCCCN3CCOCC3)ccc2Sc2ccc(Br)cc21`, 2.34% (inactive).
Consider `COc1ccc(S(=O)(=O)N2CCCCCC2)cc1C(=O)N(C)Cc1cccc(OC)c1OC`, for which the “activity change, negative = inhibition” value is 2.39% (inactive).
Still for that read-out and setting: in the case of `Cc1ccc(NC(=O)CCC(=O)N2CCC(c3ccccc3)=N2)cc1S(=O)(=O)N1CCCCC1` it was 6.15% (inactive); in that of `CN(C)C(=O)CCc1ccc2c3c([nH]c2c1)[C@]1(CCC2CCCC2)[C@@H](C(=O)N2CCOCC2)C[C@H](CC(=O)NCc2ccco2)C(=O)N1CC3`, -1.11% (inactive); in that of `COc1cc(OC)cc(-c2c(-c3cccs3)c3cc(-c4ccc(OC)nc4)ccc3n2C)c1`, 3.8% (inactive).
Still for that read-out and setting: in the case of `CN(C(=O)c1cccc(NC(=O)Cc2ccc([N+](=O)[O-])cc2)c1)C1CCC1` it was -5.64% (inactive); in that of `Cc1c(C(=O)Nc2cccc(S(=O)(=O)N3CCOCC3)c2)oc2ccccc12`, 0.517% (inactive).
